High-throughput results deposited in PubChem by National Center for Advancing Translational Sciences (NCATS).
ERK EGF block = blocks ERK signaling stimulated by EGF; HEK293-V1b, EGF-stimulated phospho-ERK AlphaScreen; Potency, µM (highest dose often 11.5 µM), for the others: at the top dose activity change, negative = inhibition, usual class: inhibitors; actives 0.41% (n = 130,000); active = well fitted inhibition curve with a large enough effect;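 note: plate controls were stimulated vehicle wells for no effect and unstimulated vehicle basal for full effect; nearly all actives have a fitted effect of over 55% in size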
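V1b-HEK293, 1% FBS o/n; cpd 30 min 37C; EGF 25 nM final, 5 min; lyse 10 min; AlphaScreen beads 5 h RT. Normalized DMSO basal vs EGF max; Hill AC50.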
* hit, by the source's call; ! = repeats disagree; [ ] = dose if it differs, or a comment. The entries come from a sample that favours hits as a whole. Potency is the fitted concentration of half-maximal effect.

SMILES | ERK EGF block
CC1(C)C[C@](C)(C(=O)c2ccccc2)C=C1c1ccccc1 | 2.0%
COc1ccc(/C=C/C2=C[C@]3(C)C[C@]2(C)[C@H](c2ccc(OC)cc2)CC3=O)cc1 | -6.0%
Cc1ccc2cc(CCNC(=O)C(C)C)c(=O)[nH]c2c1C | -2.1%
COc1cccc([C@@H]2Oc3ccc(Br)cc3C[C@H]2O)c1 | 2.4%
CCOC(=O)C1CCN(c2ncnc3c2cnn3-c2ccc(OC)cc2)CC1 | 9.9%[57.5 µM]
O=C(NC[C@H]1CCCCN1)c1cc(OCC(F)(F)F)ccc1OCC(F)(F)F | -18.8%
COc1ccc2c(c1)O[C@H](c1ccc3c(c1)OCO3)[C@@H](OC(=O)NS(=O)(=O)c1ccc(C)cc1)C2=O | -9.3%
CN1/C(=C/c2cc[n+](C)c3ccccc23)C=Cc2ccccc21 | 10µM*
N#CCCN1CCCc2cc(N=Nc3ccc(C(F)(F)F)cc3)ccc21 | 22.4µM*
CCN1C(=O)/C(=C\c2ccncc2)SC1=S | -14.6%[57.5 µM]
N#CCCCS(=O)(=O)c1nc2ccccc2s1 | -17.0%
CC1(O)/C=C\C=C(\CO)C2CC(C)(C)C2(O)CC1 (centres undefined) | 2.1%
CO[C@H]1[C@H](O[C@H]2O[C@@H](C)[C@@H](O[C@@H]3C[C@](C)(O)[C@H](O)[C@H](C)O3)[C@@H](N(C)C)[C@@H]2O)[C@@H](CC=O)C[C@@H](C)[C@@H](O[C@H]2CC[C@H](N(C)C)[C@H](C)O2)/C=C\C=C/C[C@@H](C)OC(=O)C[C@H]1O | 3.2%[25.7 µM]
COc1cc2ncnc(NCc3ccc(Cl)cc3)c2cc1OC | 2.24µM*
Cc1nc(Nc2ccc(C(=O)O)cc2)nc(Nc2ccc(C(=O)O)cc2)c1[N+](=O)[O-] | 6.3%
COC(=O)N1[C@H](C)C=C[C@]1(Cc1ccccc1)C(=O)NCc1ccc(N(C)C)cc1 | -2.7%
NS(=O)(=O)c1ccc(N/N=C/c2ccc3c(c2)OCO3)c([N+](=O)[O-])c1 | -2.3%
CCC(=O)C(C(=O)OC)[C@H](CCc1ccccc1)NC(=O)OC (some centres undefined) | -4.7%
COc1ccc(NC2=C(c3ccc(OC)cc3)C(=O)c3ccccc32)cc1 | 3.4%
COC(CNC(=O)c1ccc2c3c(onc13)-c1ccccc1C2=O)OC | 35.5µM*
CN1CCN(c2ncc3nc(-c4ccccc4)c(=O)n(CCC#N)c3n2)CC1 | 9.5%
C=C[C@H]1CN2CC[C@@H]1C[C@H]2[C@@H](O)c1ccnc2ccc(OC)cc12 | 14.0%[25.7 µM]
CCOc1ccc(Nc2ncnc3ccc([N+](=O)[O-])cc23)cc1 | -6.7%
O=C(O)c1c(Sc2ccccc2)c2cc(Cl)ccc2n1Cc1ccc(Cl)cc1 | 4.1%
Cc1nn(-c2ccc(F)cc2)c(Cl)c1/C=C1\C(=O)Nc2ccccc21 | 28.2µM*
SMILES | ERK EGF block
COc1cc(OC)c2c(-c3ccccc3)cc(=O)oc2c1C(CCN1CCCC(C)C1)c1ccc2c(c1)OCO2 (centres undefined) | -13.0%[57.5 µM]
CN(C)CCOC(c1ccccc1)c1ccccc1 | 14.1µM*!
CC(C)=CCC1=C(O)[C@](O)(CC=C(C)C)C(=O)C(C(=O)CC(C)C)=C1O | -0.8%
NC(=O)c1ncn(C2OC(CO)C(O)C2O)n1 (centres undefined) | 25.5%
NC(=O)COC(=O)c1cccc2c1-c1ccccc1C2=O | -9.2%
Cc1cccc(CNc2nc(-c3ccc(C(=O)N(C)C)cc3)nc3ccccc23)c1 | 22.2%
Cc1cccc(CNc2nc(-c3cccnc3)nc3ccccc23)c1 | 31.6µM*
COc1ccccc1N1CCN(C(=O)/C=C/c2cccc([N+](=O)[O-])c2)CC1 | -9.2%[57.5 µM]
CN(C)S(=O)(=O)c1cccc2c1C(=O)c1ccccc1C2=O | 1.2%
N#C/C(=C/c1ccco1)C(N)=S | -6.5%[57.5 µM]
COc1ccc2c(c1)C(=O)[C@H](OC(=O)NCc1ccc3c(c1)OCO3)[C@@H](c1ccc(OC)c(Br)c1)O2 | -5.3%
C/C=C\C[C@H](C)[C@H](O)[C@H]1C(=O)N[C@@H](CC)C(=O)N(C)CC(=O)N(C)[C@@H](CC(C)C)C(=O)N[C@@H](C(C)C)C(=O)N(C)[C@@H](CC(C)C)C(=O)N[C@@H](C)C(=O)N[C@@H](C)C(=O)N(C)[C@@H](CC(C)C)C(=O)N(C)[C@@H](CC(C)C)C(=O)N(C)[C@@H](C(C)C)C(=O)N1C | 11.0%[25.7 µM]
C=CCOC(=O)N[C@H](/C(C(=O)OC)=C(\C)NCc1ccccc1)c1cccc(OC)c1 | 1.1%
COC(=O)C1(C(=O)OC)C[C@@H]2CON=C2[C@H]1c1ccccc1 | -6.1%
Cc1ccc(/C=N/Nc2ncnc3nc[nH]c23)cc1 | 8.8%[57.5 µM]
CCC/C=C(\CCC)C(NS(=O)(=O)c1ccc(C(F)(F)F)cc1)c1ccc(-c2ccccc2)cc1 (centres undefined) | -0.9%
N#CCCn1cnc2c1NC=NC2Cl (centres undefined) | -3.4%
O=C(NC1CCCC1)c1cc(COc2ccc3ncccc3c2)on1 | -9.8%[57.5 µM]
C=CCOC(=O)N[C@H](c1ccccc1)C(C(C)=O)C(C)=O | -8.6%
CC(=O)c1cc2c(cc1O)OC(C)(C)C=C2 | 20.3%
CCOC(=O)CNC(=O)O[C@H]1C(=O)c2cc(OC)ccc2O[C@@H]1c1ccc(OC)c(Br)c1 | -5.3%
Cc1ccc(-c2csc(=Nc3cccnc3)n2CCCn2ccnc2)cc1C | 28.2µM*
CCCCc1ccc(N/C(N)=N/c2nc(C)cc(C)n2)cc1 | 17.8µM*
Nc1ncnc2c1ncn2[C@@H]1O[C@H](CO)[C@H](O)[C@H]1O | 16.3%
Cc1oc(-c2cccc3ccccc23)nc1CN1CCN(c2ncnc3ccccc23)CC1 | 31.6µM*
SMILES | ERK EGF block
COc1c(C=O)c(=O)[nH]c2c(OC)cccc12 | -7.5%
Cc1cccc(N2NC(=O)/C(=C/c3ccc(-c4ccc(Cl)c(C(=O)O)c4)o3)C2=O)c1 | -2.8%
O=C1C=CC2=C3c4cc(O)c(O)cc4C[C@@]3(O)COC2=C1 | 0.7%
COc1cc2ncnc(NCc3ccc(C)o3)c2cc1OC | 28.2µM*
CC(C)[C@@H](CC(=O)N[C@@H]1CCNC[C@H]1C(=O)N[C@H](CC(=O)N[C@@H](CCC(=O)O)CC(=O)O)Cc1c[nH]c2ccccc12)NC(=O)C[C@H](CO)NC(=O)[C@@H]1CNCC[C@H]1N | -5.9%
CN(C)CCOC(c1ccccc1)c1ccccc1 (tested in a mixture with another compound) | 14.4%[57.5 µM]
O=Cc1s/c(=N\S(=O)(=O)c2ccccc2)n(CCCCl)c1Cl | 22.4µM*
Cc1cc([C@](C)(N)C(=O)O)ccc1P(=O)(O)O | -7.8%
CCNC1=C(Cl)C(=O)c2ccccc2C1=O | 15.5%[57.5 µM]
COCCN(CCOC)c1nc(C)nc2c1nc(-c1ccccc1)n2CCCN(C)C | -3.4%
C[C@@H](C1[C@@H](O)CC2C3C=CC4C[C@@H](O)CC[C@]4(C)[C@H]3CC[C@@]21C)[C@@H]1CCCCN1 (some centres undefined) | 3.4%
CCOc1ccc2[nH]c3c(N4CCC5(CC4)OCCO5)ncnc3c2c1 | 0.4%[57.5 µM]
COC(=O)Cc1ccc(NC(=S)NCCO)cc1 | -6.1%[57.5 µM]
CN(C)CCCN(C(=O)COc1ccccc1)c1nc2ccc(Cl)cc2s1 | -1.8%
COC(=O)N[C@@H](c1cccc(C)c1)[C@@H](C)[N+](=O)[O-] | -4.2%
O=C(CN1CCc2ccccc21)NN1CC(=O)N(c2ccc(Cl)cc2)CC1=O | 17.8µM*
CNC(=O)Oc1ccc2c(c1)C1(C)CCN(C)C1N2C (centres undefined) | -18.5%
CCC/C=C(\CCC)C(NS(=O)(=O)c1ccc(Cl)cc1)c1ccccc1 (centres undefined) | -14.4%
COc1cc(OC)c2c(=O)c(-c3ccccc3)coc2c1 | 22.3%
COC(=O)Cc1ccc(NC(=S)NCCSc2ccc(Cl)cc2)cc1 | 28.2µM*
